Pol iota inh – inhibitors of human DNA polymerase iota | Q9UNA4 | Pol iota fluorescent replication assay, 10 min | Potency, µM (series often up to 115 µM), for inactives: at the top dose activity, negative = inhibition, actives largely listed as inhibitors | 390,000 tested, 1% active | AID 588590; note: potency is the fitted concentration of half-maximal effect
Target sequence (Q9UNA4 whole entry, looked up): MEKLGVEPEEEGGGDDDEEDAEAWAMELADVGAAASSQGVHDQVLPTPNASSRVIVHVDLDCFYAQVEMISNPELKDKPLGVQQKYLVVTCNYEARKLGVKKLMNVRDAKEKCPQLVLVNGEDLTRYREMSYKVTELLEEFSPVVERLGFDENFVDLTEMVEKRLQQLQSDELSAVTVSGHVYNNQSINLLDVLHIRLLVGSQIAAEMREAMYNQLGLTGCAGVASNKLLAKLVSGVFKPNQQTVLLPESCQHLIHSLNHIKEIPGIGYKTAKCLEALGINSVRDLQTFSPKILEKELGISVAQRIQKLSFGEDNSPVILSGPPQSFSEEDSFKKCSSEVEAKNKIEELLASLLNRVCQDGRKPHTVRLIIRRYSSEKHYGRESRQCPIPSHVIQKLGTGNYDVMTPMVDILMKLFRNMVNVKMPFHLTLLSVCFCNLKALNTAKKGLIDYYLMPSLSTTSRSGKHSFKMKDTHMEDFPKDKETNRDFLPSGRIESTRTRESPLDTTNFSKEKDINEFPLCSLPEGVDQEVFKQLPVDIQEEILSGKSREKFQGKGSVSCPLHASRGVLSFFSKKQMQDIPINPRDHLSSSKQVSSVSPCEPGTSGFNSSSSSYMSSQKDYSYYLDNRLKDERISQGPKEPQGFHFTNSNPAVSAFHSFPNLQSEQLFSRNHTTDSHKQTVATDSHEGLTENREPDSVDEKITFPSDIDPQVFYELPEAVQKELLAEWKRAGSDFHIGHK
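Fluorescent replication assay read twice, at 0 min and 10 min after adding 50 nM (final) substrate. Enzyme (10 nM) and compounds were first incubated 15 min at room temperature; enzyme-free buffer wells were negative controls.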
POLB inh – DNA polymerase beta (human) inhibition; P06746; Pol beta primer extension/strand displacement, fluorescence kinetic; Potency, µM (highest dose often 114 µM), for the others: at the top dose activity change, negative = inhibition, hits mostly inhibitors; 340,000 tested, 1.3% active; AID 485314; note: potency is the fitted concentration of half-maximal effect; % is set by controls: 0 for no effect and ±100 for the full control effect
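Preincubation: enzyme (10 nM) with compound, 15 min, RT. Reaction: substrate added to 50 nM final. Reads: 0 and 10 min. Analysis: normalized, Hill fit.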
PI5P4K alpha inh – PI5P4K alpha (human) kinase inhibition. P48426. PI5P4Kalpha enzyme, ADP-Glo luminescence, 60 min; active compounds read low. max response, %. 330,000 tested, 1.2% active; active = max response of -50% or lower; inconclusive = between -30% and -50%; inactive = -30% or higher; note: value at the top dose of about 77 µM; % is set by controls: 0 for no effect and ±100 for the full control effect
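Quantitative HTS of the MLSMR library against PI5P4Kalpha with substrate. ATP added last at 5 microM final; room temperature, 60 minutes. Remaining ATP depleted, ADP converted and read as luminescence.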
Pol eta inh – blocks human DNA polymerase eta activity. Q9Y253. recombinant Pol eta, fluorescent DNA replication assay. Potency, µM (highest dose often 114 µM), for the others: at the top dose activity change, negative = inhibition, hits mostly inhibitors. 390,000 tested, 1.2% active. AID 588591; note: potency is the fitted concentration of half-maximal effect; % is set by controls: 0 for no effect and ±100 for the full control effect
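Pol eta (10 nM) was preincubated with compounds for 15 min at room temperature, after which fluorescent replication substrate (50 nM final) was added to start the reaction. Fluorescence was read kinetically at 0 and 10 min.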
PI4K2A block – blocks human PI4K2A kinase activity | Q9BTU6 | purified PI4K2A, ADP-Glo luminescence, 1 h; active compounds read low | activity change, negative = inhibition, % at 76.9 µM | 420,000 tested, 0.13% active | AID 1346378; in the data active = activity change below about -50%; inconclusive = mostly about -30% to -49%;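 note: -100% = wells without enzyme as full effect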
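In this quantitative HTS, ADP production by PI4K2A was quantified luminescently after 1 h at ambient temperature; 100 microM adenosine served as plate-quality control.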
POLK inh – inhibitors of human DNA polymerase kappa; Potency, µM (series often up to 107 µM), for inactives: at the highest dose activity, negative = inhibition, usual class: inhibitors; Q9UBT6; AID 588579; 400,000 tested, 0.53% active; purified Pol kappa, fluorescent DNA synthesis assay, 10 min; note: potency is the fitted concentration of half-maximal effect; % is set by controls: 0 for no effect and ±100 for the full control effect
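Readout: fluorescence, taken kinetically at 0 and 10 min. Conditions: 10 nM Pol kappa, 15 min RT compound preincubation, 50 nM substrate final. Controls: enzyme-free buffer wells.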
Numbers without * were called inactive; [ ] = remark or other dose. Rows were chosen to be rich in hits. Some 2.8% of all compounds tested hit in one or more screens of this group. Unless noted, calls come from the whole dose curve; as a rule, active = well fitted inhibition curve with a large enough effect; inconclusive = small, poorly fitted or top-dose-only effect, or another doubt; inactive = no such curve, though single readings can be large or run the other way.

Screening O=C(Nc1ccc(-c2nc3ncccc3o2)cc1)c1ccc(Br)o1 returned Pol iota inh 13.2%, POLB inh -2.6%, PI5P4K alpha inh -12.2, Pol eta inh inconclusive, PI4K2A block -23.7 and POLK inh 1.0%.
CCn1c(SCC(=O)Nc2cccc(NC(C)=O)c2)nnc1-c1ccco1 was read as Pol iota inh 166.9%, POLB inh 16.4%, PI5P4K alpha inh -11.3, Pol eta inh -9.3%, PI4K2A block 0.3 and POLK inh -22.4%.
Screening COc1cc2nc(N3CCCN(C)CC3)nc(NC3CCNCC3)c2cc1OC returned Pol iota inh inconclusive and POLK inh -15.0%.
`Cc1c(-c2ccc(O)cc2)n(Cc2ccc(OCCN3CCCCCC3)cc2)c2ccc(O)cc12` gave PI4K2A block -2.2.
`CCOC(=O)C1CCCN(C2=NC(=O)/C(=C/c3ccc(OC)cc3OC)S2)C1` (stereo not drawn) gave Pol iota inh 13.9%, POLB inh 15.0%, PI5P4K alpha inh -79.4*, Pol eta inh -21.4%, PI4K2A block -1.7 and POLK inh -9.5%.
Screening Cn1cccc1/C=C1\SC(=O)N(CC(=O)Nc2ccc(Cl)cc2)C1=O returned Pol iota inh 29.2%, POLB inh -0.2%, Pol eta inh -10.0%, PI4K2A block 1.6 and POLK inh -6.1%.
`NCCc1nnc(SCC(=O)Nc2cccc(Cl)c2)o1` gave Pol iota inh 39.8µM*, POLB inh 25.1%, PI5P4K alpha inh 9.5, Pol eta inh -10.2%, PI4K2A block -0.4 and POLK inh inconclusive.
Cc1cccn2c(=O)c3cc(S(=O)(=O)c4ccccc4)c(=N)n(Cc4ccc(F)cc4)c3nc12 was read as Pol iota inh 15.1%, POLB inh 11.2%, PI5P4K alpha inh -2.8, Pol eta inh -18.1%, PI4K2A block -0.4 and POLK inh 2.7%.
For Cc1c(C(=O)Nc2cccc(-c3nc4ccccc4s3)c2)oc2ccccc12 the results were Pol iota inh -5.9%, POLB inh 2.2%, Pol eta inh -6.0%, PI4K2A block 2.3 and POLK inh -7.4%.
O=c1cc(/N=C/c2coc3cc(Br)ccc3c2=O)[nH]c(=S)[nH]1 was read as Pol iota inh inconclusive, POLB inh 18.3%, PI5P4K alpha inh -83.1*, Pol eta inh 8.9%, PI4K2A block -2.9 and POLK inh -20.1%.
`COc1ccc2oc(=O)c(-c3nnc(NCc4ccco4)s3)cc2c1` gave Pol iota inh 10µM*, POLB inh 25.1µM*, PI5P4K alpha inh -13.4, Pol eta inh inconclusive, PI4K2A block -11.2 and POLK inh inconclusive.
Screening N#C/C(=C\c1ccc(OC(=O)c2cccs2)cc1)c1nc2ccccc2[nH]1 returned Pol iota inh 34.5%, POLB inh 35.5µM*, PI5P4K alpha inh -13.4, Pol eta inh inconclusive, PI4K2A block 10.2 and POLK inh -44.0%.
For COc1cc(NC(=O)c2c3c(nc4ccccc24)CCC3)cc(OC)c1 the results were Pol iota inh 8.0%, POLB inh inconclusive, PI5P4K alpha inh -2.4, Pol eta inh 0.0%, PI4K2A block 5.5 and POLK inh -23.6%.
`O=c1cc(-c2ccc(O)cc2)oc2c(-c3c(O)cc(O)c4c(=O)cc(-c5ccc(O)cc5)oc34)c(O)cc(O)c12` gave Pol iota inh inconclusive, PI5P4K alpha inh inconclusive, Pol eta inh 25.1µM*, PI4K2A block -2.7 and POLK inh inconclusive.
Cc1ccc(/C=C2/SC(=S)N(C3CCCCC3)C2=O)o1 was read as Pol iota inh 35.7%, POLB inh -17.6%, PI5P4K alpha inh 2.4, Pol eta inh -14.6%, PI4K2A block 6.9 and POLK inh -1.6%.
For O=C(CSc1ncnc2nc[nH]c12)c1ccccc1 the results were Pol iota inh 5.2%, POLB inh 2.0%, PI5P4K alpha inh -5.4, Pol eta inh 6.0%, PI4K2A block 0.3 and POLK inh -5.5%.
For CSCC[C@H](NC(=O)[C@H](CC(C)C)NC(=O)CNC(=O)[C@H](Cc1ccc(O)cc1)NC(=O)[C@H](Cc1ccccc1)NC(=O)[C@H](CCC(N)=O)NC(=O)[C@H](CCC(N)=O)NC(=O)[C@@H]1CCCN1C(=O)[C@H](CCCCN)NC(=O)[C@@H]1CCCN1C(=O)[C@@H](N)CCCN=C(N)N)C(N)=O the results were POLK inh 12.7%[60.1 µM].
Screening CC(=O)c1ccc(OCC(=O)N2CCN(S(=O)(=O)c3ccc(Br)s3)CC2)cc1 returned Pol iota inh -13.1%, PI5P4K alpha inh -0.1, Pol eta inh -9.5%, PI4K2A block -4.6 and POLK inh -9.1%.
NNC(=O)c1ccc([N+](=O)[O-])c(CS(=O)(=O)c2ccc(Cl)cc2)c1 was read as Pol iota inh 4.8%, POLB inh 19.4%, PI5P4K alpha inh 0.0, Pol eta inh -21.6%, PI4K2A block -7.7 and POLK inh -2.8%.
Nc1nc(N)c(N=Nc2ccc(Cl)cc2)c(=O)[nH]1 was read as Pol iota inh -28.0%, POLB inh -1.9%, PI5P4K alpha inh -76.9*, Pol eta inh inconclusive, PI4K2A block -8.0 and POLK inh -7.4%.
CCOc1ccccc1NC(=O)c1c(NC(=O)c2cccc(C)c2)sc2c1CCCC2 was read as Pol iota inh 35.5%, POLB inh 1.5%, Pol eta inh -19.8%, PI4K2A block 0.2 and POLK inh 0.0%.
O=[N+]([O-])c1ccc(NN=Cc2cccc([N+](=O)[O-])c2)cc1 was read as Pol iota inh 28.7%, PI5P4K alpha inh -17.2, Pol eta inh -14.9%, PI4K2A block 0.7 and POLK inh -3.1%.
For Cc1cc(C)cc(N2CN=c3s/c(=C\c4ccco4)c(=O)n3C2)c1 the results were Pol iota inh 8.1%, POLB inh inconclusive, PI5P4K alpha inh -12.1, Pol eta inh inconclusive, PI4K2A block 4.3 and POLK inh 2.1%.
O=C(CSc1ncnc2nc[nH]c12)c1ccc(Cl)cc1 was read as Pol iota inh inconclusive, POLB inh 14.5%, PI5P4K alpha inh -55.1*, Pol eta inh -4.5%, PI4K2A block 3.6 and POLK inh -26.9%.
Cc1ccc(S(=O)(=O)N2C=C(c3ccccc3)c3ccccc3-c3ccccc32)cc1 was read as PI4K2A block -4.3.
C[C@@H]1[C@H](c2ccccc2)OCCS(=O)(=O)N1Cc1cccc(C(F)(F)F)c1 was read as Pol iota inh 35.5% and POLK inh -12.4%.
Screening O=C(OCC(=O)N1CCN(c2ccccc2)CC1)c1ccc2ncsc2c1 returned Pol iota inh inconclusive, POLB inh 89.1µM*, PI5P4K alpha inh -24.1, Pol eta inh inconclusive, PI4K2A block -13.2 and POLK inh -39.7%.
Screening CCOC(=O)C1=CC[C@@H](c2cccc(Br)c2)N(S(=O)(=O)c2ccc(F)cc2)[C@H]1c1cccc(Cl)c1 returned PI5P4K alpha inh -4.3 and PI4K2A block 0.5.
Cc1ccc2occ(CC(=O)Nc3nnc(C(C)C)s3)c2c1 was read as Pol iota inh 79.4µM*, POLB inh 20.0%, Pol eta inh -3.2%, PI4K2A block 1.1 and POLK inh 16.7%.
Screening O=C(Nc1ccc(O)cc1C(=O)O)c1ccc2c(c1)C(=O)N(Cc1ccco1)C2=O returned Pol iota inh inconclusive, POLB inh inconclusive, Pol eta inh 39.8µM*, PI4K2A block 0.7 and POLK inh -28.2%.
